High-throughput results: PubChem, National Center for Advancing Translational Sciences (NCATS)
PI5P4Ka inh = qHTS for Inhibitors of phosphatidylinositol 5-phosphate 4-kinase (PI5P4K). Phosphatidylinositol 5-phosphate 4-kinase type-2 alpha (Homo sapiens), P48426. PI5P4Kalpha enzyme, ADP-Glo luminescence, 60 min; hits give low values. max response, %. hit rate 1.2% among 330,000; active means max response of -50% or lower; inconclusive means between -30% and -50%; inactive means -30% or higher; further: value at the top dose of about 77 µM; on the % scale 0 is the no-effect control and ±100 the full control effect
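Controls without substrate or without enzyme flank wells where PI5P4Kalpha converts substrate using 5 microM ATP (final). Incubation lasts 60 minutes at room temperature; ADP formed is read by ADP-Glo luminescence.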
WRN helicase inh = qHTS for Inhibitors of WRN Helicase; Bifunctional 3'-5' exonuclease/ATP-dependent helicase WRN (Homo sapiens), Q14191; Potency, µM (series often up to 114 µM), for the others: at the highest dose activity change, negative = inhibition, actives largely listed as inhibitors; WRN helicase unwinding, fluorescent forked duplex, kinetic; hit rate 0.46% among 360,000; AID 651768, 2012; further: potency means the concentration at half of the fitted maximal effect; on the % scale 0 is the no-effect control and ±100 the full control effect; nearly all actives have a fitted effect of over 55% in size
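Primary qHTS, 1536-well format. 20 nM WRN + compound, 15 min RT; start with 100 nM forked fluorophore/quencher duplex, 2 mM ATP (final); kinetic read ex 525/em 598 nm.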
Pol iota inh = qHTS for Inhibitors of Polymerase Iota. hit rate 1% among 390,000. AID 588590, 2011. Potency, µM (doses to about 115 µM), for the others: at the top dose activity, negative = inhibition, usual class: inhibitors. Pol iota fluorescent replication assay, 10 min; further: potency means the concentration at half of the fitted maximal effect
Target sequence (Q9UNA4 whole entry, looked up): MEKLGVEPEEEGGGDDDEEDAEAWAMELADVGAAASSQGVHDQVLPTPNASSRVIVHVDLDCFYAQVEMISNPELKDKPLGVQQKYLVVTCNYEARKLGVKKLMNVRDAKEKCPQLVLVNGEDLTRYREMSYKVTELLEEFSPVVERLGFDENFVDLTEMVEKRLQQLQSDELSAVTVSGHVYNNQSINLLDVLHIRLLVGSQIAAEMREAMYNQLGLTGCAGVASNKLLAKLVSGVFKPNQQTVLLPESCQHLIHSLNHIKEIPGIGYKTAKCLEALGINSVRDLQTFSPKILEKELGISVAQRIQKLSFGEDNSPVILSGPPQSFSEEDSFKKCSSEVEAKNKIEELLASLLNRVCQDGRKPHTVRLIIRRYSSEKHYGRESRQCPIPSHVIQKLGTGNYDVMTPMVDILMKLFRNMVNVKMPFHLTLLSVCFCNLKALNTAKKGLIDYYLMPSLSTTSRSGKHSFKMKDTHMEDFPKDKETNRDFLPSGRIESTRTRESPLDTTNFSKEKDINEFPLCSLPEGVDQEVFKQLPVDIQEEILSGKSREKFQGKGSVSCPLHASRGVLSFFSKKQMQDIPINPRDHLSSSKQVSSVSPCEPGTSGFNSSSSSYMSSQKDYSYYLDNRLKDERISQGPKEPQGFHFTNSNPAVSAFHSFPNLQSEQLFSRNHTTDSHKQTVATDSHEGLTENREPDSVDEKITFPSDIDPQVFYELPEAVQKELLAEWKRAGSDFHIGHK
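Pol iota at 10 nM preincubated 15 min with compounds at room temperature; reaction started with fluorescent substrate, 50 nM final. Fluorescence read kinetically at 0 and 10 min; buffer-only wells as negative control.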
Pol kappa inh = qHTS for Inhibitors of Polymerase Kappa; DNA polymerase kappa (Homo sapiens), Q9UBT6; purified Pol kappa, fluorescent DNA synthesis assay, 10 min; Potency, µM (highest dose often 107 µM), for inactives: at the top dose activity, negative = inhibition, actives largely listed as inhibitors; hit rate 0.53% among 400,000; further: potency means the concentration at half of the fitted maximal effect; on the % scale 0 is the no-effect control and ±100 the full control effect
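50 nM final substrate added after 15 min RT preincubation of 10 nM Pol kappa with compound; fluorescence read at 0 and 10 min.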
Pol eta inh = qHTS for Inhibitors of Polymerase Eta; DNA polymerase eta (Homo sapiens), Q9Y253; recombinant Pol eta, fluorescent DNA replication assay; Potency, µM (doses to about 114 µM), for inactives: top-dose activity change, negative = inhibition, hits mostly inhibitors; hit rate 1.2% among 390,000; further: potency means the concentration at half of the fitted maximal effect; on the % scale 0 is the no-effect control and ±100 the full control effect
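Pol eta at 10 nM preincubated with compounds 15 min at room temperature; reaction started with fluorescent substrate (50 nM final) and read kinetically at 0 and 10 min.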
POLB inh = qHTS Assay for Inhibitors of DNA Polymerase Beta; hit rate 1.3% among 340,000; P06746; Potency, µM (titrated, usually from 114 µM), for the others: at the top dose activity change, negative = inhibition, hits mostly inhibitors; AID 485314, 2010; Pol beta primer extension/strand displacement, fluorescence kinetic; further: potency means the concentration at half of the fitted maximal effect; on the % scale 0 is the no-effect control and ±100 the full control effect
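Values derive from four-parameter Hill fits of normalized kinetic data: reads at 0 and 10 min following addition of 50 nM substrate to 10 nM Pol beta preincubated 15 min with compound.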
* marks the source's active call; other numbers are inactive results; ? = inconclusive; / = no result given; [ ] = remark or other dose. Sampled rows, rich in hits. Any-hit rate of the full collection: about 2.8%. Unless noted, the call rests on the fitted dose curve; in most records, active means well fitted curve in the direction sought with a large enough effect; inconclusive means small, poorly fitted or top-dose-only effect, or another doubt; inactive means no such curve, though single readings can be large; an effect the other way counts as inactive or inconclusive.

SMILES	PI5P4Ka inh	WRN helicase inh	Pol iota inh	Pol kappa inh	Pol eta inh	POLB inh
CCC(C(=O)C(C)C(O)C(C)CCc1ccc(C)c(O)c1C(=O)O)C1OC(CC)(C2CC[C@@](O)(CC)C(C)O2)CC1C (stereo not given in full)	/	/	/	-9%[60.1 µM]	/	/
Cc1cc(=O)oc2cc(OCC(=O)c3ccc4c(c3)NC(=O)CO4)ccc12	2	?	3.2µM*	-15%	?	?
CCc1ccc(CNCc2c(C(=O)O)c(C)n(Cc3c(F)cccc3Cl)c2C)cc1	/	/	-12%	-19%	10%	10%
CCOc1ccc(S(=O)(=O)Nc2cc(Cl)ccc2OC)c2cccnc12	/	/	?	-37%	5%	?
CCCCNC(=O)c1ccc2c(c1)NC(=O)C(CS(=O)(=O)Cc1cccc(C)c1)N2 (stereo not given)	/	/	8%	-4%	?	28µM*
CN(C)CCCn1cc(C2=C(c3c[nH]c4ccccc34)C(=O)NC2=O)c2ccccc21	/	/	/	-13%[19.4 µM]	/	/
CCOc1ccccc1N(C)C(=O)NCc1noc2ccccc12	/	/	20%	2%	-17%	27%
Cc1cc(Cl)ccc1NC(=O)CCC(=O)N/N=C/c1cc([N+](=O)[O-])ccc1O	0	-3%[57.1 µM]	49%	4%	-9%	2%
CCCn1c(SCC(=O)NC(=O)NCc2ccco2)n[nH]c1=O	/	/	/	/	/	14µM*
O=C1NC(=S)SC1=Cc1ccccn1	?	-2%	/	/	/	/
Cc1nc(C)c(-c2ccc(SCC(=O)Nc3ccc(C)c(Cl)c3)nn2)s1	1	-13%	28%	-2%	-8%	1%
CCC(/C=C1\Sc2ccc(OC)cc2N1CCO)=C\c1sc2ccc(OC)cc2[n+]1CCO	-78*	50µM*	?	?	14µM*	22µM*
CCOC(=O)C1=C(C)Nc2nc(=S)[nH]n2C1c1ccc(Cl)cc1 (stereo not given)	-60*	1%	-13%	-1%	1%	-1%
Clc1cccc(CNc2cc(-c3ccccc3)nc3nncn23)c1	/	/	2%	4%	6%	1%
COc1ccc(NC(=O)CCn2c(=S)[nH]c3ccccc3c2=O)cc1Cl	-2	-7%	/	/	35µM*	/
Cc1nc(N2CCCCC2)sc1C(=O)c1ccc(SCCO)c([N+](=O)[O-])c1	-68*	-32%	71%	-8%	-17%	-2%
Cc1sc(-n2c(C)cc(/C=C3\SC(=S)NC3=O)c2C)c(C#N)c1C	/	56µM*	?	79µM*	22µM*	32µM*
Nc1cccc2c1C(=O)N(CC(=O)NC13CC4CC(CC(C4)C1)C3)C2=O	3	11%	-12%	-2%	-4%	1%
COc1ccc(-n2nnnc2SCC(N)=O)cc1	2	0%	21%	-3%	8%	-2%
COc1cc(OC)c(OC)cc1/C=C/c1ccc2ccccc2[n+]1C	/	/	-10%	-27%	/	/
O=c1c(O[C@@H]2O[C@H](CO)[C@@H](O)[C@H](O)[C@H]2O)c(-c2ccc(O)c(O)c2)oc2cc(O)cc(O)c12	/	/	/	/	/	1.8µM*
O=C(O)c1cccc(NC(=S)N/N=C/c2ccccn2)c1	?	4%	2%	8%	10%	-26%
CC(=O)Nc1cc(N=Cc2ccc(O)cc2O)c(Cl)cc1Cl	?	4%	?	-16%	45µM*	5%
CN(CCO)c1ccc(C=NNc2ccc([N+](=O)[O-])cc2S(=O)(=O)Nc2ccccc2C(=O)O)cc1	-55*	45µM*	?	-37%	?	/
O=C(O)CNS(=O)(=O)c1ccc2c3c(cccc13)C(=O)N2	-16	56µM*	?	?	32µM*	9%
Cc1nc2ccc(NC(=S)NCCCO)cc2nc1C	0	2%	18µM*	-14%	?	0%
COCOc1ccc(-c2cc(=O)c3c(OCOC)cc(OCOC)cc3o2)cc1	0	2%	28%	6%	-24%	/
COc1ccccc1CNC(=O)COC(=O)c1ccc([N+](=O)[O-])o1	7	4%[11.6 µM]	?	-28%	?	/
